In all, about 13,000 compounds were measured (“IFI”: median about 4, highest 2% from about 17 on). The sample holds the highest values, similar compounds and a random draw of the others, so the mix is not that of the screen.

The experiment can be described thus: GSK_TCMDC: Inhibition Frequency Index (IFI). The number of non-kinase HTS assays where a compound showed > 50 % inhibition, expressed as a percentage of the number of such assays in which the compound was tested. The class given is functional.
The compound `CN(C)Cc1cccc(-c2ccc3ccnc(N)c3c2)c1` showed an IFI of 4.42%.

`Clc1ccc(CNc2ccnc(NCc3cccnc3N3CCCC3)n2)c(Cl)c1` registered an IFI of 16.7%.

The compound `O=C(Nc1ccc([N+](=O)[O-])cc1O)Nc1ccccc1Oc1ccccc1` came in with an IFI of 17%.

With `CC1CN(c2cccc3c2nc(-c2cncc(C#N)c2)n3CCNCc2ccccc2)CC(C)O1` (stereo unspecified), the IFI was 0%.

`C[C@H](Cc1ccc(Oc2ccc(C[C@@H](C)NC[C@H](O)c3cccc(Cl)c3)cc2)cc1)NC[C@H](O)c1cccc(Cl)c1` displayed an IFI of 20.8%.

Compound `COc1cc2ccccc2cc1CCNCCCCNCCc1cc2ccccc2cc1OC` displayed an IFI of 14.8%.

`CC(C)N1CCN(C(CN2CCN(CCCOc3cccc(-c4ccccc4)c3)CC2)c2ccc(F)cc2)CC1` (stereo unspecified) registered an IFI of 16%.

`CCN(CC)CCNC(=O)/C(=C/C=C/c1cc2cc(Cl)c(Cl)cc2[nH]1)OC` had an IFI of 7.63%.

Turning to `CCOc1cc2ncnc(Nc3ccc(OCc4c(F)cccc4F)c(OC)c3)c2cc1OCC`, the IFI was determined as 0%.

As for `N=C1N=C(N)NCN1OCc1ccc(Cl)c(Cl)c1`, the IFI is 0.72%.

Compound `CCCCOc1c(CCNCCCCNCCc2cc(F)c3ccccc3c2OCCCC)cc(F)c2ccccc12` gave an IFI of 19.6%.

In turn, `CCCCNc1cc(NCCCC)c2c(n1)[nH]c1ccccc12` came in with an IFI of 19.4%.

Consider `Cc1[nH]c(C)c(-c2ccc(CCc3ccc(N)cc3)cc2)c(=O)c1Cl`, for which the IFI turned out to be 1.89%.

Compound `CC(C)C[C@H](Nc1ccnc(NCC2CCCCC2)n1)C(=O)NCCc1ccccc1` had an IFI of 8.89%.

Regarding `Cc1ccc2nc(N/C(N)=N/C(=O)NC3CCCCC3)nc(C)c2c1`, the IFI came to 3.42%.

`Oc1ccc(CCNc2nc(NCc3ccccc3Oc3ccc(C(F)(F)F)cc3)nc(N3CCNCC3)n2)cc1` came in with an IFI of 20%.

In turn, `Fc1ccc2[nH]c3c(NCCN4CCCCC4)ncnc3c2c1` came in with an IFI of 1.4%.

`COc1cccc(OC)c1OCCCON1C(=N)N=C(N)NC1(C)C`: the IFI was 2.9%.

In the case of `O=C(NCCc1cccc(Cl)c1Cl)c1ccc(N2CCN(c3ccncc3)CC2)nc1`, the IFI was found to be 10.4%.

`COc1cc(CC2c3cc(O)c(Cl)cc3CCN2C)c(OC)cc1C` (stereo unspecified) registered an IFI of 2.13%.

Regarding `Oc1ccc(CCCNc2nc(NCc3ccccc3-c3ccccc3)nc(NC3CCNCC3)n2)cc1`, the IFI came out at 15.2%.

As to `CCCCCNC(=N)c1ccc(OCCCCCOc2ccc(C(=N)NCCCCC)cc2)cc1`, the IFI stood at 5%.

For `O=C(Nc1ccc([N+](=O)[O-])cc1)Nc1cc(C(F)(F)F)ccc1F`, the IFI stood at 8.62%.

`O=C(Cn1c(CCc2cccc(F)c2F)nc(=O)c2ccccc21)N(Cc1ccc(-c2ccc(C(F)(F)F)cc2)cc1)C1CCN(C2=NCCS2)CC1` yielded an IFI of 12.5%.

`O=C(Nc1cccc([N+](=O)[O-])c1)Nc1cccc(C(F)(F)F)c1` yielded an IFI of 12.4%.

The compound `CS(=O)(=O)c1ccc2c(c1)CCN(CCC1CCC(NC(=O)c3cc4cccc(Br)c4[nH]3)CC1)CC2` (stereo unspecified) had an IFI of 7.59%.

The values are drawn from ChEMBL document CHEMBL1157539, “Thousands of chemical starting points for antimalarial lead identification” (Nature, 2010).
